# Test results: PubChem BioAssay (NCATS)
# Inconclusive results are not listed. Entries that show only a call come without a potency. Calls of active or inactive are those of the source. Calls come from the whole dose curve; as a rule, active = well fitted inhibition curve with a large enough effect; inconclusive = small, poorly fitted or top-dose-only effect; inactive = flat fitted curve, though single readings scatter.
# Molecular target: Calcium and integrin-binding protein 1 (Homo sapiens) (UniProt Q99828)
# Sequence (Q99828 whole entry, looked up): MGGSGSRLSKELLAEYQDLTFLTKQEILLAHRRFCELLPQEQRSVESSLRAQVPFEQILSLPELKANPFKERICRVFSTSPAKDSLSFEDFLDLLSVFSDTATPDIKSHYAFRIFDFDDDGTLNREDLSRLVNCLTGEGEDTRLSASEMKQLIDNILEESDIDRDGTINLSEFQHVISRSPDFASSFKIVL
# Experiment: Primary qHTS for Identification of Calcium Integrin Binding Protein 1 (CIB1) Competitor (AID 1508620);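 note: GST tagged CIB1 binding a fluorescein labelled alphaIIb integrin peptide tracer; top concentration of the series differs between compounds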
# Settings: CIB1-GST / FITC-alphaIIb peptide fluorescence polarization; series mostly up to 114 µM
# Outline: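 Fluorescence polarization competition: CIB1-GST (1 uM final) preincubated with compound 15 min at room temperature, then FITC-labeled alphaIIb peptide (100 nM final) added for another 15 min. Polarization read at Ex 480/Em 540.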
row,SMILES,Potency
1,O=[S+]([O-])(c1c(F)cccc1F)N1CCN([S+](=O)([O-])c2csc3ccccc23)CC1,inactive
2,O=S(=O)(Nc1nccs1)c1ccc(NCc2ccccc2)cc1,inactive
3,O=C(NC1CCCc2c1cnn2-c1ccc(F)cc1F)c1cccc(=O)[nH]1 (stereo not given),inactive
4,Cc1cc(C)nc(NC(=S)N2CCN(c3nccs3)CC2)c1,inactive
5,CN1CCN(C(=O)c2cccc(-c3ccc(CNc4ccc(N5CCN(C(=O)OC(C)(C)C)CC5)cc4)o3)c2)CC1,inactive
6,COc1ccc(NS(=O)(=O)c2ccccc2C(=O)O)cc1,inactive
7,CNc1nc(-c2cccc3ccccc23)ccc1C#N,inactive
8,Cc1ccc(NS(=O)(=O)c2ccc3c(c2)C(Cl)(Cl)C(=O)N3)cc1C,inactive
9,O=S(=O)(NC[C@@H]1CCC[C@H](CNS(=O)(=O)c2c(F)cccc2F)C1)c1ccc2c(c1)OCCO2,inactive
10,O=S(=O)(Nc1ccc(C2CCNCC2)cc1)c1ccc(NCc2cccc(Cl)c2O)cc1,inactive
11,N#Cc1nc(Nc2cc(F)cc(F)c2)c2ncn(CCO)c2n1,inactive
12,Cc1cc2c(s1)c1cnn(Cc3ccccc3)c(=O)c1n2C,inactive
13,COc1ccc(C[C@@H](NS(=O)(=O)c2ccc(C(=O)O)cc2)C(=O)O)cc1,inactive
14,CC(=O)Nc1cccc(S(=O)(=O)N2CCCN(S(=O)(=O)c3ccc4c(c3)OCCO4)CC2)c1,inactive
15,CC(=O)Nc1sc2c(c1-c1ccc3c(c1)OCCCO3)CCNC2,inactive
16,Cc1ccc(-c2nnc(N3CCC(C(N)=O)CC3)s2)cc1,inactive
17,O=C1CCc2cc(S(=O)(=O)Nc3cccc(Oc4ccccc4)c3)ccc2N1,inactive
18,CN(CCc1cnc[nH]1)c1ncnc2ccc(-c3ccc4c(c3)OCO4)cc12,inactive
19,O=C(CNC(=O)c1cccc(Cl)c1)OC(C(=O)Nc1cc(C(F)(F)F)ccc1Cl)c1ccccc1 (stereo not given),inactive
20,Cc1ccc(NS(=O)(=O)c2ccc(F)cc2)cc1C,inactive

row,SMILES,Potency
1,Cc1ccc(OCCn2c(CCNC(=O)c3ccccc3N)nc3ccccc32)cc1,inactive
2,Cc1cc2c(s1)c1cnn(Cc3c(Cl)ccc(C)c3F)c(=O)c1n2C,inactive
3,COc1ccc(-c2nc3ccccc3n2Cc2ccccc2)cc1COc1ccc(NC(C)=O)cc1,inactive
4,O=C(Cn1cc(CNCc2ccccc2)nn1)Nc1cc(C(F)(F)F)ccc1Cl,inactive
5,N#Cc1c(-c2csc(-c3no[n+]([O-])c3C#N)c2)no[n+]1[O-],inactive
6,CC(=O)Nc1sc2c(c1-c1ccc(N3CCN(C(C)=O)CC3)nc1)CCNC2,inactive
7,O=C1Nc2ccccc2C12CC2c1cc(Cl)c(O)c(Cl)c1 (stereo not given),inactive
8,NC(=O)c1ccccc1-c1noc(-c2ccccc2F)n1,inactive
9,NC(=O)C1CCN(c2ncc(-c3ccc4c(c3)OC(F)(F)O4)s2)CC1,inactive
10,Cc1cc2c(s1)c1cnn(Cc3ccc(OC(F)F)cc3)c(=O)c1n2C,inactive
11,COc1ccc(S(=O)(=O)NC2CCN(C#N)CC2)cc1,inactive
12,Cc1cn([C@H]2C[C@H](N[S+](=O)([O-])Cc3ccc([N+](=O)[O-])cc3)[C@@H](CO)O2)c(=O)[nH]c1=O,inactive
13,O=C(CNC(=O)C1CCCC1)OC(C(=O)Nc1cc(C(F)(F)F)ccc1Cl)c1ccccc1 (stereo not given),inactive
14,Cc1nc(-c2ccccc2C(C)C)nc(NCc2ccc(-c3cccnc3)cc2)c1C,inactive
15,CCCCc1ccc(-c2ccc(=O)n(CC(=O)NCCc3ccccc3)n2)cc1,inactive
16,O=C1CCCC2=C1C(c1[nH]ncc1Cl)N=C(Nc1nccs1)N2 (stereo not given),inactive
17,COc1ccc(C2=Nn3c(nnc3-c3ccc(OC)c(OC)c3)SC2)c(OC)c1,inactive
18,N#Cc1c(-c2ccc(C(=O)c3ccc(O)cc3)cc2)no[n+]1[O-],inactive
19,Cn1nnnc1Sc1ncnc2scc(-c3ccccc3F)c12,inactive
20,O=C(O)c1ccc2c(c1)C(=O)N([C@H](Cc1ccc(F)cc1)C(=O)O)C2=O,inactive
